In PubChem BioAssay (Tox21) one finds Potency, activity, negative = inhibition and activity change, negative = inhibition data, which are given here for 40 compounds.

A number with no mark means an inactive call. Records with an inconclusive call do not appear. The source made the active and inactive calls. Calls come from the whole dose curve.

Assay [1] deals with Acetylcholinesterase (Homo sapiens) (UniProt P22303). Kind of assay: Acetylcholinesterase (AChE) small molecule antagonists: colormetric cell-based qHTS assay (AID 1347395). Note: nearly all actives have a fitted effect of over 30% in size. Note: potency is the fitted concentration of half-maximal effect. The procedure, abridged:
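Homogeneous whole-cell format. SH-SY5Y cells seeded overnight, dosed with compound (30 min, 37 C, 5% CO2), then given DTNB/acetylthiocholine cocktail for 90 min at 37 C; colorimetric signal.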

For assay [2] the target is unchanged. Nature of the assay: Acetylcholinesterase (AChE) small molecule antagonists: enzyme-based qHTS assay (AID 1347397). Note: nearly all actives have a fitted effect of over 55% in size. As to conditions: Potency: AChE enzyme activity inhibition; outcome: AChE enzyme activity inhibition. The procedure, abridged:
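Enzyme inhibition was scored from DTNB-detected thiocholine formed by recombinant human AChE acting on acetylthiocholine. The 30 min compound preincubation and 10 min substrate reaction were both run at room temperature, with DMSO as vehicle control.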

For assay [3] the target is unchanged. Kind of assay: Acetylcholinesterase (AChE) small molecule antagonists: fluorescence cell-based qHTS assay (AID 1347398). Note: nearly all actives have a fitted effect of over 50% in size. Note: potency is the fitted concentration of half-maximal effect. As to conditions: Potency: AChE activity; outcome: AChE activity. The procedure, abridged: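 Endogenous acetylcholinesterase of SH-SY5Y neuroblastoma cells is measured in situ. After overnight attachment and 30 min compound exposure, cells receive acetylthiocholine and Thiolite Green; fluorescence is read after 40 min at room temperature.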

Assay [4] has the same target. Nature of the assay: Acetylcholinesterase (AChE) small molecule antagonists: enzyme-based qHTS assay with human liver microsomes (AID 1347399). Note: nearly all actives have a fitted effect of over 60% in size. As to conditions: Potency: qHTS inhibition; outcome: qHTS inhibition. The procedure, abridged:
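Recombinant human AChE (50 mU/mL in the enzyme mix) and human liver microsomes (0.25 mg/mL final) were preincubated with compound and NADPH (0.25 mg/mL final) for 30 min at 37 C. Acetylthiocholine/DTNB was then added; thiocholine was read colorimetrically after 10 min at room temperature.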
% is set by controls: 0 for no effect and ±100 for the full control effect.

Sequence of Acetylcholinesterase (Homo sapiens) (P22303 whole entry, looked up): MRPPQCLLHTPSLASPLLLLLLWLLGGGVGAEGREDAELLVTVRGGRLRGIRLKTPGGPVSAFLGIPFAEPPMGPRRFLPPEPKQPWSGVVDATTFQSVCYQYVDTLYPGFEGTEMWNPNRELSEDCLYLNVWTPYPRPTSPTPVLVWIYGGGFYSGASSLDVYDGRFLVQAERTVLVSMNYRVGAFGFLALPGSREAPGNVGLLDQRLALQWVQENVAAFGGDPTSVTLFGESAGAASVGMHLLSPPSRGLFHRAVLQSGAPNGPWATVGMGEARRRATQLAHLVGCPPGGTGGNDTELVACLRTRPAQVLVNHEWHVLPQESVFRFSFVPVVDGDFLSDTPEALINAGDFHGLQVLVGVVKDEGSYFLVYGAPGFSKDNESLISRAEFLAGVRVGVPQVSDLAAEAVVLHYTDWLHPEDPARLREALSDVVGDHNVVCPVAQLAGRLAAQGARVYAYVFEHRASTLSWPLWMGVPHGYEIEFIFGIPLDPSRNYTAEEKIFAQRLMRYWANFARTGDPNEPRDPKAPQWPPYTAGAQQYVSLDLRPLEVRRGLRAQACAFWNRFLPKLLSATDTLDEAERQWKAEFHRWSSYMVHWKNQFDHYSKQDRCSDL

As for `COc1ccc([N+](=O)[O-])cc1N`, the Potency entry in assay [1], in assay [2], in assay [3] and in assay [4] was “inactive” each time.

In the case of `Cc1sccc1Br`, the Potency result in assay [1], in assay [2], in assay [3] and in assay [4] was “inactive” each time.

Turning to `CNc1c2c(nn1C)CCCC2`, the Potency result in assay [1], in assay [2], in assay [3] and in assay [4] was “inactive” throughout.

Turning to `CN=C(N)NC(=O)Nc1c(C)cccc1C`, the Potency entry in assay [1], in assay [2], in assay [3] and in assay [4] was “inactive” in each case.

As to `c1ccc2cc3ccccc3cc2c1`, the Potency result in assay [1], in assay [2], in assay [3] and in assay [4] was “inactive” throughout.

For `NC(=O)Nc1nc2ccccc2[nH]1`, the Potency result in assay [1], in assay [2], in assay [3] and in assay [4] was “inactive” throughout.

As to `Cc1c(Cl)c(=O)oc2cc(O)ccc12`, the Potency in assay [1] is 35.6 µM (active); in assay [3], 71 µM (active). The Potency result in assay [2] and in assay [4] was “inactive” throughout.

For the compound `O=C(O)c1ccccc1Nc1cc(Cl)ccc1C(=O)O`, the activity, negative = inhibition in assay [1] was 1.23% [at 23.6 µM]. The figures for the activity change, negative = inhibition in assay [2], in assay [3] and in assay [4] were 2.19% [at 23.6 µM], 2.35% [at 23.8 µM] and 0.168% [at 23.6 µM], respectively.

For the compound `C=Cc1ccc(C(C)(C)C)cc1`, the Potency entry in assay [1], in assay [2], in assay [3] and in assay [4] was “inactive” each time.

With `CC(=O)Nc1ccc2c(c1)Cc1cc(NC(C)=O)ccc1-2`, the Potency result in assay [1], in assay [2], in assay [3] and in assay [4] was “inactive” throughout.

Turning to `Cc1ccc(-n2nc(C(C)(C)C)cc2NC(=O)Nc2ccc(OCCN3CCOCC3)c3ccccc23)cc1`, the Potency result in assay [1], in assay [2], in assay [3] and in assay [4] was “inactive” throughout.

With `CCCCc1ccc(Cl)cc1`, the Potency entry in assay [1], in assay [2], in assay [3] and in assay [4] was “inactive” each time.

Consider `C=C(C)C(=O)OC(C)C`, for which the Potency entry in assay [1], in assay [2], in assay [3] and in assay [4] was “inactive” in each case.

`CNS(=O)(=O)CCc1ccc2[nH]cc(C3CCN(C)CC3)c2c1`: the Potency result in assay [1], in assay [2], in assay [3] and in assay [4] was “inactive” in each case.

For `COS(=O)(=O)O`, the Potency result in assay [1], in assay [2], in assay [3] and in assay [4] was “inactive” each time.

As for `COc1ccc2nc(N)sc2c1`, the Potency entry in assay [1], in assay [2], in assay [3] and in assay [4] was “inactive” in each case.

On to `CCCCC(CC)COC(=O)CC(C(=O)OCC(CC)CCCC)S(=O)(=O)O` (stereo not given), for which the Potency entry in assay [1], in assay [2], in assay [3] and in assay [4] was “inactive” in each case.

For the compound `C1CN(CCOCCN2CCOCC2)CCO1`, the Potency result in assay [1], in assay [2], in assay [3] and in assay [4] was “inactive” in each case.

In the case of `CCCc1c(OCCCCc2nn[nH]n2)ccc(C(C)=O)c1O`, the Potency entry in assay [1], in assay [2], in assay [3] and in assay [4] was “inactive” throughout.

As to `Cc1scc2c1N(C(=O)CN1CCN(C)CC1)c1ccccc1NC2=O`, the Potency result in assay [1], in assay [2], in assay [3] and in assay [4] was “inactive” each time.

Take `Cn1c([N+](=O)[O-])cnc1COC(N)=O`: the Potency entry in assay [1], in assay [2], in assay [3] and in assay [4] was “inactive” in each case.

Turning to `O=C(c1ccccc1)c1ccc(O)cc1O`, the Potency entry in assay [1], in assay [2], in assay [3] and in assay [4] was “inactive” each time.

With `CCCCCCCOC(C)=O`, the Potency entry in assay [1], in assay [2], in assay [3] and in assay [4] was “inactive” each time.

Turning to `CC(C)(C)Cl`, the Potency result in assay [1], in assay [2], in assay [3] and in assay [4] was “inactive” throughout.

For the compound `COc1cc(C)cc(O)c1`, the Potency result in assay [1], in assay [2], in assay [3] and in assay [4] was “inactive” each time.

With `OCCN1CCN(CCCN2c3ccccc3C=Cc3ccccc32)CC1`, the Potency entry in assay [1], in assay [2], in assay [3] and in assay [4] was “inactive” throughout.

For `Clc1ccc(Sc2cc(Cl)c(Cl)cc2Cl)cc1`, the Potency entry in assay [1], in assay [2], in assay [3] and in assay [4] was “inactive” each time.

With `CC(c1cc2ccccc2s1)N(O)C(N)=O` (stereo not given), the Potency result in assay [1], in assay [2], in assay [3] and in assay [4] was “inactive” throughout.

For `C=CC(=O)OCC1CC2CC1C1CCC(COC(=O)C=C)C21` (stereo not given), the Potency entry in assay [1], in assay [2], in assay [3] and in assay [4] was “inactive” each time.

With `CC1=C(/C=C/C(C)=C/C=C/C(C)=C/CO)C(C)(C)CCC1`, the Potency result in assay [1], in assay [2], in assay [3] and in assay [4] was “inactive” in each case.

Turning to `CCC[Si](OC)(OC)OC`, the Potency result in assay [1], in assay [2], in assay [3] and in assay [4] was “inactive” throughout.

`CCCCCCO`: the Potency entry in assay [1], in assay [2], in assay [3] and in assay [4] was “inactive” throughout.

As for `O=C(O)Cn1c(C(=O)Nc2nc(-c3ccccc3Cl)cs2)cc2ccccc21`, the Potency result in assay [1], in assay [2], in assay [3] and in assay [4] was “inactive” in each case.

As to `C[C@@H](CN1CC(=O)NC(=O)C1)N1CC(=O)NC(=O)C1`, the Potency entry in assay [1], in assay [2], in assay [3] and in assay [4] was “inactive” in each case.

Regarding `CCCCCCCCCCCCN1CCCCCC1=O`, the Potency entry in assay [1], in assay [2], in assay [3] and in assay [4] was “inactive” each time.

Regarding `OCCN1CCN(CCO)CC1`, the Potency result in assay [1], in assay [2], in assay [3] and in assay [4] was “inactive” in each case.

`CO[C@H]1O[C@H](CO)[C@@H](O)[C@H](O)[C@H]1O`: the Potency result in assay [1], in assay [2], in assay [3] and in assay [4] was “inactive” in each case.

Regarding `C/C=C(\C)C(=O)OCCC(C)CCC=C(C)C` (stereo not given), the Potency entry in assay [1], in assay [2], in assay [3] and in assay [4] was “inactive” throughout.

In the case of `O=C(c1ccccc1)c1ccccc1O`, the Potency result in assay [1], in assay [2], in assay [3] and in assay [4] was “inactive” throughout.

`CCCCCCN`: the Potency entry in assay [1], in assay [2], in assay [3] and in assay [4] was “inactive” throughout.
